For some of these results: Potency and affinity values are given separately.
What was measured:
Parameters in all cases: scale not given: direction of the effect not stated beside the values
[1] = molecular target: Protein translocase subunit SecA (Escherichia coli (strain K12)) (UniProt P10408); test: Assay to Identify E. coli SecA ATPase Inhibitors; format: functional; settings: 30 µM
[2] = molecular target: T1, Ubiquitin-activating enzyme e1, putative (Leishmania donovani (strain BPK282A1)) (UniProt E9BSI1); test: Leishmania donovani Ubiquitin Activating Enzyme (LdE1); format: functional; settings: 30 µM
T1 sequence (whole entry): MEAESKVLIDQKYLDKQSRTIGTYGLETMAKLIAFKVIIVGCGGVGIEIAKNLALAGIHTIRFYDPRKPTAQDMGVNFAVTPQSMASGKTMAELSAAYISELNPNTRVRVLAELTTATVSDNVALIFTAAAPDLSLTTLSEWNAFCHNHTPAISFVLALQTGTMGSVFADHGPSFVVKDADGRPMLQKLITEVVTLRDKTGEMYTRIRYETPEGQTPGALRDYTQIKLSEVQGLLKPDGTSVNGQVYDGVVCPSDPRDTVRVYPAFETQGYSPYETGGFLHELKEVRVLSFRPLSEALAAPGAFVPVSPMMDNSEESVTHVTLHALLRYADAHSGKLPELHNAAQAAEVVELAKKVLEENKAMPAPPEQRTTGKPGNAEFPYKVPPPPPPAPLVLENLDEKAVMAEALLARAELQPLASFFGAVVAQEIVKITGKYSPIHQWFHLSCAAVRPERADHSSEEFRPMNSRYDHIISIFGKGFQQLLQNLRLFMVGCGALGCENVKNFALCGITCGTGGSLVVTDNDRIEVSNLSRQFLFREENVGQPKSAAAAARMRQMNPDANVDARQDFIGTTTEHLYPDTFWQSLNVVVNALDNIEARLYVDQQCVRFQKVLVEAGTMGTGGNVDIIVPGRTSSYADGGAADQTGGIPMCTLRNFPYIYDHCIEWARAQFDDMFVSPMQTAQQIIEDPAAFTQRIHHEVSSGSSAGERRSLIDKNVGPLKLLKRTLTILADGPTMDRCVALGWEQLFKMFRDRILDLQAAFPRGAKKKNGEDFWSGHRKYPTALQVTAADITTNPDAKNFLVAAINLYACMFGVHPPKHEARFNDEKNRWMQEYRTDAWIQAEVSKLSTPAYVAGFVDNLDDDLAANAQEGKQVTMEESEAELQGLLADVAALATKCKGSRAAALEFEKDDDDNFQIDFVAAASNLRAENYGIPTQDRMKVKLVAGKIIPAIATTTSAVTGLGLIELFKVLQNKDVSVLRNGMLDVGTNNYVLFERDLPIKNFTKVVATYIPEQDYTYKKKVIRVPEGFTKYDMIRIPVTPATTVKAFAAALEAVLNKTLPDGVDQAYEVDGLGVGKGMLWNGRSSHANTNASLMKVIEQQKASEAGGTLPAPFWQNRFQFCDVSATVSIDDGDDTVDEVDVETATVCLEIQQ

[3] = molecular target: AMP-activated protein kinase, AMPK (Homo sapiens) (UniProt P54646+O43741+P54619+Q9UGJ0+Q9Y478+Q13131+Q9UGI9); test: AMP-dependent Kinase enzyme assay. An in vitro enzyme assay that detects ADP turnover that is directly proportional to AMPK activity. This uses naive AMPK that is activated during the assay with MK-8722; format: functional; settings: 30 µM
[4] = molecular target: Sialic acid-binding Ig-like lectin 9 (Homo sapiens) (UniProt Q9Y336); test: Hs-Siglec9 ALPHAscreen SOP 20170721; settings: 10 µM
Trypanosoma cruzi = test: Trypanosoma cruzi phosphomannomutase and mannose-1-phosphate guanylyltransferase assay; format: functional; settings: 10 µM
[5] = molecular target: T2, Arginase-2, mitochondrial (Homo sapiens) (UniProt P78540); test: in vitro enzyme assay to detect the production of urea directly proportional to the activity of Arginase II; format: functional; settings: 33.3 µM; further: in the data most compounds retested in dose-response had high values
T2 sequence (whole entry): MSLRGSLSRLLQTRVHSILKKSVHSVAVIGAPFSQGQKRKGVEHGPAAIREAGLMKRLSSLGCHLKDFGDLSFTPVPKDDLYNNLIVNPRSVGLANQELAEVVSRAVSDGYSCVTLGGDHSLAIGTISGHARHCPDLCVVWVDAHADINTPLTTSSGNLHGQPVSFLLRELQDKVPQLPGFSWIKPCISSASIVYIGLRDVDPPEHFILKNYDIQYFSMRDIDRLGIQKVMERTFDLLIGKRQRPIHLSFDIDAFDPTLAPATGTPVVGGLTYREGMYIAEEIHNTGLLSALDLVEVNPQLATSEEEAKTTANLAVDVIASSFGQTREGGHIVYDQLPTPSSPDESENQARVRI

[6] = molecular target: T3, Proteasome subunit beta (Trypanosoma cruzi) (UniProt O96673); test: Trypanosoma cruzi proteasome chymotrypsin-like activity (TcProtChymo) assay.; further: in the data most compounds retested in dose-response had high values; format: functional; settings: 9.37 µM
T3 sequence (whole entry): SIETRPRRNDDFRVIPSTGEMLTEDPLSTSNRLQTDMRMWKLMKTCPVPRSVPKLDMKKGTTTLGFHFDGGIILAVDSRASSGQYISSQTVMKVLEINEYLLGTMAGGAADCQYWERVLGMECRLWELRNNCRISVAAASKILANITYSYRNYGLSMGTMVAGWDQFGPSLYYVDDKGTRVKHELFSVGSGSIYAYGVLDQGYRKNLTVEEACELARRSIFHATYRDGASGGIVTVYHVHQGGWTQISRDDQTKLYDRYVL

Homo sapiens = organism: Homo sapiens; test: To identify inhibition of the IFN signalling (Jak-Stat) pathway via expression of an eGFP reporter gene under the control of an IFN-stimulated response element (ISRE) containing MxA promoter.; format: functional; settings: 30 µM
[7] = molecular target: T4, Tyrosyl-tRNA synthetase, putative (Trypanosoma cruzi (strain CL Brener)) (UniProt Q4DSP6); test: Trypanosoma cruzi tyrosyl tRNA synthetase (TcYRS) _High Tyrosine SOP; format: functional; settings: 30 µM; further: in the data most compounds retested in dose-response had high values
T4 sequence (whole entry): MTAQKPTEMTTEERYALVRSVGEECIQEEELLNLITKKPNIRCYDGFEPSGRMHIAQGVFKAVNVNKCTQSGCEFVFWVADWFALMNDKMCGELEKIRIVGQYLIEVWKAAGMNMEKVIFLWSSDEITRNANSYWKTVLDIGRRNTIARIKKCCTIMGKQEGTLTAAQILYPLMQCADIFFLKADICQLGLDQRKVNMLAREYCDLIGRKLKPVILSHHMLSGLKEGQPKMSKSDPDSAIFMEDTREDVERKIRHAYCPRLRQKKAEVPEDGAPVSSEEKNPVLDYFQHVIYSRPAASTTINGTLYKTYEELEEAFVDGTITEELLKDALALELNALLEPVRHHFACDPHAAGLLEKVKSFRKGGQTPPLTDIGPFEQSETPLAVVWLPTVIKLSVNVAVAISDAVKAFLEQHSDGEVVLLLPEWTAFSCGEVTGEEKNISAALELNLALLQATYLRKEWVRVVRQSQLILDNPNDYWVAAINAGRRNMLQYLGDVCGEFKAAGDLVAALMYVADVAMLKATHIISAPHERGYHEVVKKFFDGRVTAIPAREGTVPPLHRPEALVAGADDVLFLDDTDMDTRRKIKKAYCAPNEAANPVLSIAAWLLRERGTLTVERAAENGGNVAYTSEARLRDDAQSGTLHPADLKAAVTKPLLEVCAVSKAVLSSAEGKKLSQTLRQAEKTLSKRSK

[8] = molecular target: T4, Tyrosyl-tRNA synthetase, putative (Trypanosoma cruzi (strain CL Brener)); test: Trypanosoma cruzi tyrosyl tRNA synthetase (TcYRS) SOP; format: functional; settings: 30 µM
[9] = molecular target: Chromo domain-containing protein 1 (Saccharomyces cerevisiae (strain ATCC 204508 / S288c) (Baker's yeast)) (UniProt P32657); test: ScCHD-1 Enzyme Inhibition Assay; format: functional; settings: 30 µM; further: in the data most compounds retested in dose-response had high values
Sequence of Chromo domain-containing protein 1 (Saccharomyces cerevisiae (strain ATCC 204508 / S288c) (Baker's yeast)) (P32657 whole entry, the tested form may be a part): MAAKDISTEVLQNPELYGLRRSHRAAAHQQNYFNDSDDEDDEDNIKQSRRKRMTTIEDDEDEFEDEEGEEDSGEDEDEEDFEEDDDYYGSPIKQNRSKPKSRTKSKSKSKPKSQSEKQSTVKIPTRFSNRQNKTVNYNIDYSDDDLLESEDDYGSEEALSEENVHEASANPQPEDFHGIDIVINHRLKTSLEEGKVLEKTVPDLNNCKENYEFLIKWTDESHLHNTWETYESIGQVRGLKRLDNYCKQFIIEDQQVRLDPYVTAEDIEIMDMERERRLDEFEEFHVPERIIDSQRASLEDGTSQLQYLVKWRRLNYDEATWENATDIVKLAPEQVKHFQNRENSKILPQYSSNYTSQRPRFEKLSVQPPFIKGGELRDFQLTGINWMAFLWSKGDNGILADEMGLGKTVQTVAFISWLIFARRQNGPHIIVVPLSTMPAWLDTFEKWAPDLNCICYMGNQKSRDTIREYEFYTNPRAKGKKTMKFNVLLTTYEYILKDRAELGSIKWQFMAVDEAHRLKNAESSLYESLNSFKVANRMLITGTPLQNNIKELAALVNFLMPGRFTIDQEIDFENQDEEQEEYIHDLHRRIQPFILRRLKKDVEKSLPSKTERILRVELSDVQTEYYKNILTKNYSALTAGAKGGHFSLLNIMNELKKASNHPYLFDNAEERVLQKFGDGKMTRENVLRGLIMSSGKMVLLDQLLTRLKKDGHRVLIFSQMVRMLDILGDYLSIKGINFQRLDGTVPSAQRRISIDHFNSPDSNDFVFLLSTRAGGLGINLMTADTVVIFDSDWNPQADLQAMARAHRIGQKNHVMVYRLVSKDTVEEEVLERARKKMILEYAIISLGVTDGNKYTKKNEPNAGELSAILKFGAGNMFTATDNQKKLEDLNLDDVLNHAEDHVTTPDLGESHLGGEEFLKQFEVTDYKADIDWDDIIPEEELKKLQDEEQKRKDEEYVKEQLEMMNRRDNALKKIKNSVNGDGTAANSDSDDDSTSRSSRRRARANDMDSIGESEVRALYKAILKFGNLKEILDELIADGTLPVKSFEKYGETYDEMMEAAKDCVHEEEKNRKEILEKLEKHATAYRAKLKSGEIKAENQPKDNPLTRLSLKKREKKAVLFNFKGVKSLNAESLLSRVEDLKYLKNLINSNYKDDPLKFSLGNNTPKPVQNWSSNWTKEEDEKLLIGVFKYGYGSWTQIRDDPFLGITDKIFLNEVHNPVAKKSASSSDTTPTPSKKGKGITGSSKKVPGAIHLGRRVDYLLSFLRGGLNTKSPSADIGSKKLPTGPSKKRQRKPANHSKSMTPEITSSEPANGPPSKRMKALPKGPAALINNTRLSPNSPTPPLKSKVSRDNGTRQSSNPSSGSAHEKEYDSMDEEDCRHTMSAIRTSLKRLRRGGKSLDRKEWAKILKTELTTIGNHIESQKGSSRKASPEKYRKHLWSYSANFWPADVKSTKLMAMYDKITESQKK

Sequence of Protein translocase subunit SecA (Escherichia coli (strain K12)) (P10408 whole entry): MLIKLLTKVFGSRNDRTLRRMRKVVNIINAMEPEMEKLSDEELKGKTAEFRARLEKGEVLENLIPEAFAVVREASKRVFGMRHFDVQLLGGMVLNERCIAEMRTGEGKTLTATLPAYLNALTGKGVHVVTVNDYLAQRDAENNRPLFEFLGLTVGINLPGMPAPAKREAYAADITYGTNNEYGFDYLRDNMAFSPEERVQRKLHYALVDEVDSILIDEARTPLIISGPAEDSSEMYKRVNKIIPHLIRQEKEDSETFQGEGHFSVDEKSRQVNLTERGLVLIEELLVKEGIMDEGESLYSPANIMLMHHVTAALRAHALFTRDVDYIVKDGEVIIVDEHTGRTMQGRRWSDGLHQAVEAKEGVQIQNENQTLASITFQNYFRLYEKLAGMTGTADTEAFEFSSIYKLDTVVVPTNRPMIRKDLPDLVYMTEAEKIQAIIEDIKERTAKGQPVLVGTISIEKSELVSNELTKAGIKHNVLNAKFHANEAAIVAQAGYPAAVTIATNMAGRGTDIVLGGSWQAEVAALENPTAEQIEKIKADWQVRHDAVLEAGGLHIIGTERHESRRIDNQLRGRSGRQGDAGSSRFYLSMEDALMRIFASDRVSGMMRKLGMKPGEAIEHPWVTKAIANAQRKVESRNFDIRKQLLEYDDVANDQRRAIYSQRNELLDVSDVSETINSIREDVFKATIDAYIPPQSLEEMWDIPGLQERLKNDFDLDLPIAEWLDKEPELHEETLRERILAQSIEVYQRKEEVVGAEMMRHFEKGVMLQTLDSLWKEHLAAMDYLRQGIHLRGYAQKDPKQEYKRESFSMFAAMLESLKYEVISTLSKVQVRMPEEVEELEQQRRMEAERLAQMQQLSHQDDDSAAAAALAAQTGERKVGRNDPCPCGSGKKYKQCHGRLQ
Sequence of Sialic acid-binding Ig-like lectin 9 (Homo sapiens) (Q9Y336 whole entry): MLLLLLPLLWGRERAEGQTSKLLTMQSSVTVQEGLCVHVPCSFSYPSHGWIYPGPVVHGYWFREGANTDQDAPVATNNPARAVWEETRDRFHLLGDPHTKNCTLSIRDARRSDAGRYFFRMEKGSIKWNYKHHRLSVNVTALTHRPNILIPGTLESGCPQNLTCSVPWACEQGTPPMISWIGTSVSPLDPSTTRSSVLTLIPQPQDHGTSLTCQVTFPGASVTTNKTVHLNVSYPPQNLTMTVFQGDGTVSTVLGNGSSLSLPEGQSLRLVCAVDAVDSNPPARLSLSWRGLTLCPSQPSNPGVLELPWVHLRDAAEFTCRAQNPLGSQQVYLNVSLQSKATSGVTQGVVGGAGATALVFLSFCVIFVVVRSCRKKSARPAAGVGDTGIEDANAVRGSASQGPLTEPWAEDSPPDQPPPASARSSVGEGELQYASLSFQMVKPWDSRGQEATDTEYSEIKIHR

Compound `O=C(Nc1cccc(Cl)c1)c1nn(C2CCS(=O)(=O)C2)c2c1CCCC2` (stereo not given) has a Percent Effect [1] of -5%, a Percent Effect [2] of -7.89% and a Percent Effect [3] of 10.5%. For the same compound, the Percent Effect [4] was 6.51%, the Percent Effect (Trypanosoma cruzi) was -1.27% and the Percent Effect [5] was -3.55%. For the same compound, the Percent Effect [6] was 12.4%, the Percent Effect (Homo sapiens) was -5.46% and the Percent Effect [7] was -1.06%. For the same compound, the Percent Effect [8] was 2.6% and the Percent Effect [9] was -5.58%.

In the case of `CCc1noc(C)c1C(=O)N1CCCC1Cn1cc(C)cn1` (stereo not given), the Percent Effect [1] is reported as -3.44%, the Percent Effect [2] is reported as 15.8% and the Percent Effect [3] is reported as 8.82%. It also gave a Percent Effect [4] of -9.39%, a Percent Effect (Trypanosoma cruzi) of -10.4% and a Percent Effect [5] of 0%. It also gave a Percent Effect [6] of 3.64%, a Percent Effect (Homo sapiens) of -1.17% and a Percent Effect [7] of 2.46%. It also gave a Percent Effect [8] of 1.24% and a Percent Effect [9] of -10.2%.

`O=C(CN1CCCC1Cn1cccn1)NC1CCOCC1` (stereo not given) was tested, and the Percent Effect [1] was -0.811%, the Percent Effect [2] was 0% and the Percent Effect [3] was -3.32%. The Percent Effect [4] was -1.02%, the Percent Effect (Trypanosoma cruzi) was 0.772% and the Percent Effect [5] was -2.38%. It also gave a Percent Effect [6] of 13.6%, a Percent Effect (Homo sapiens) of -13.8% and a Percent Effect [7] of 1.59%. For the same compound, the Percent Effect [8] was -12.2% and the Percent Effect [9] was -2.17%.

Compound `O=C1CC2(CCN(CCO)CC2)CN1Cc1cc(F)cc(F)c1` has a Percent Effect [1] of -3.75%, a Percent Effect [2] of 6.94% and a Percent Effect [3] of -9.77%. The Percent Effect [4] was 27.6%, the Percent Effect (Trypanosoma cruzi) was 4.18% and the Percent Effect [5] was 13.7%. It also gave a Percent Effect [6] of 11.2%, a Percent Effect (Homo sapiens) of -13.2% and a Percent Effect [7] of 2.1%. For the same compound, the Percent Effect [8] was 10.3% and the Percent Effect [9] was -9.52%.

`COCCN(C)C(=O)Nc1ccc2c(ccn2CCOC)c1` showed a Percent Effect [1] of -6.84%, a Percent Effect [2] of 28.9% and a Percent Effect [3] of -12.8%. The Percent Effect [4] was 0.86%, the Percent Effect (Trypanosoma cruzi) was 6.33% and the Percent Effect [5] was -1.18%. It also gave a Percent Effect [6] of -0.0959%, a Percent Effect (Homo sapiens) of 1.75% and a Percent Effect [7] of 4.25%. For the same compound, the Percent Effect [8] was 13% and the Percent Effect [9] was -17.1%.

— ChEMBL document CHEMBL3988442, “University of Dundee, Small-Polar-MMV Screening Library” (2021)
